According to PubChem BioAssay (NCI):
Compounds without any hit were thinned out: in the full panel of roughly 83,000, 20% have a hit.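 Method: cells in 96-well plates; compound added at one concentration; 48 h incubation; percent growth measured; values under 10 scored active.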 Calls of active or inactive are those of the source.

These compounds were tested on UO-31 renal (assay: NCI-60 one-dose screen, 48 h (100 = growth as untreated, 0 = no growth, -100 = all killed)). Conditions: 10 µM unless noted.

| SMILES | growth |
| --- | --- |
| Cc1cc(N=C2NC(=O)CS2)n[nH]1 | 79.3% (inactive) |
| Cc1ccc(C(=O)CSc2nc3ccc(F)cc3c(=O)n2-c2ccc(Cl)cc2)cc1 | 56.4% (inactive) |
| COc1ccc(C(=O)/C=C/c2cccc(Br)c2)cc1S(N)(=O)=O | -91.8% (active) |
| Cc1sc(C(NC(=O)OCCn2c([N+](=O)[O-])cnc2C)C(F)(F)Cl)nc1-c1ccc(OC(F)(F)F)cc1 (stereo not drawn) | -95.5% (active) |
| COc1ccc(NC(=O)Cn2c3c(sc2=O)[C@H]2[C@@H](O)[C@@H](O)[C@H](O)[C@@H]2CS3)cc1 | 90.2% (inactive) |

The compounds below were run on TK-10 renal in the same assay as above. Conditions: 10 µM unless noted.

| SMILES | growth |
| --- | --- |
| O=C(NNc1nc2cc(C(F)(F)F)ccc2n2cccc12)c1cnccn1 | -91.8% (active) |
| Cc1cccc(NC(=O)[C@]23CCC(C)(C)CC2C2=CCC4[C@@]5(C)C[C@@H](O)[C@H](O)[C@@](C)(CO)C5CC[C@@]4(C)[C@]2(C)CC3)c1 (stereo partly drawn) | 52.9% (inactive) |
| CCCCSc1nc(NCCc2c[nH]c3ccccc23)c(C#N)c(-c2ccc(F)cc2)n1 | 107% (inactive) |
| COc1ccc(-c2ccnc(SCc3cc4cc(Cl)ccc4[nH]c3=O)n2)cc1 | 19.5% (inactive) |
| O=c1[nH]c2ccccc2cc1CSc1nccc(-c2ccc3ccccc3c2)n1 | 83% (inactive) |
| CCCCCCCCc1ccc(S(=O)(=O)Nc2ccc(CC)cc2C(=O)O)cc1 | 104% (inactive) |
| COc1cc(OC)c2c3nc4cc(C)c(C)cc4nc3n(CCN(C)C)c2c1 | 147% (inactive) |
| N#Cc1c(-c2cccc(O)c2O)cc(-c2ccc3ccccc3c2)[nH]c1=O | 85.4% (inactive) |
| O=c1[nH]n(C(=S)N/N=C/c2ccccc2Cl)c(=O)c2ccccc12 | 25.8% (inactive) |
| COc1ccc(C(=O)/C=C/c2cccc(Cl)c2Cl)cc1S(N)(=O)=O | 20.3% (inactive) |
| COc1ccc(C(=O)/C=C/c2cccnc2)cc1S(N)(=O)=O | 66.8% (inactive) |
| Cc1cc2nc3c4ccccc4n(CC4=NCCN4)c3nc2cc1C | 64.4% (inactive) |
| CCCCCCCCc1ccc(C(=O)Nc2cccc(P(=O)(O)O)c2)cc1 | 105% (inactive) |
| Cc1cc2nc3c([nH]c2cc1C)c1ccc(=O)cc1n3CCN(C)C | 105% (inactive) |
| O=C(c1ccc(Cl)cc1)c1ccc(OCCCN2CCN(c3ccncc3)CC2)cc1 | 82.2% (inactive) |
| CCCCSc1nc(NCCc2c[nH]c3ccccc23)c(C#N)c(-c2ccccc2)n1 | 74.3% (inactive) |
| O=C1N/C(=N\c2nccs2)S/C1=C\C=C/c1ccccc1 | 34.5% (inactive) |
| CC(=O)OC[C@@]1(C)C2CC[C@]3(C)C(CC=C4C5CC(C)(C)CC[C@]5(C(=O)Nc5cccc(C)c5)CC[C@]43C)[C@@]2(C)C[C@@H](OC(C)=O)[C@@H]1OC(C)=O (stereo partly drawn) | 52.9% (inactive) |
| COc1ccc(C(SCCNCc2cc(N(C)C)ccn2)(c2ccccc2)c2ccccc2)cc1 | 24.5% (inactive) |

| SMILES | growth |
| --- | --- |
| O=c1onc(-c2cc3ccccc3nc2Cl)n1-c1cccc2ccccc12 | 78.6% (inactive) |
| COc1ccc(C2=NN(c3ccccc3)C(c3ccc(OCc4ccccc4)c(OC)c3)C2)cc1OC (stereo not drawn) | 120% (inactive) |
| Nc1n[nH]c2cccc(C#Cc3cccc(NC(=O)c4cccc(Cl)c4)c3)c12 | 49.9% (inactive) |
| O=C(Cn1c2c(sc1=O)[C@H]1[C@@H](O)[C@@H](O)[C@H](O)[C@@H]1CS2)N1CCOCC1 | 88.2% (inactive) |
| CC(=O)Nc1cccc(Nc2nc(N[C@H]3CCCc4ccccc43)c3ccccc3n2)c1 | 99.1% (inactive) |
| N/C(=N\c1nc2ccccc2s1)NC(=O)NCCCCCCO | 51.2% (inactive) |
| COc1ccc2c(c1)C(=N/N=C(\C)c1ccc(OC)c(S(N)(=O)=O)c1)C(=O)N2 | 102% (inactive) |
| CCCSc1nc(NCCc2c[nH]c3ccccc23)c(C#N)c(-c2ccc(F)cc2)n1 | 91.6% (inactive) |
| O=c1[nH]c2ccccc2cc1CSc1cccc(Nc2nccc(-c3ccc4ccccc4c3)n2)c1 | 79.9% (inactive) |
| CCN(CC)c1ccnc(CNCCSC(c2ccccc2)(c2ccccc2)c2ccc(C)cc2)c1 | -85.7% (active) |
| CN(C)CCn1c2ccccc2c2nc3cc(C(F)(F)F)ccc3nc21 | 108% (inactive) |
| CC1(C)CC[C@]2(C(=O)Nc3ccc(Br)cc3)CC[C@]3(C)C(=CCC4[C@@]5(C)C[C@@H](O)[C@H](O)[C@@](C)(CO)C5CC[C@]43C)C2C1 (stereo partly drawn) | 22.5% (inactive) |
| CCC(C)(C)c1ccc(OCCCCCCN2CCN(c3ccncc3)CC2)cc1 | 65.2% (inactive) |
| COc1ccc(C(=O)/C=C/c2ccc(Cl)c(Cl)c2)cc1S(N)(=O)=O | 5.47% (active) |
| Cc1cc(N=C2NC(=O)CS2)n[nH]1 | 108% (inactive) |
| Cc1ccc(C(=O)CSc2nc3ccc(F)cc3c(=O)n2-c2ccc(Cl)cc2)cc1 | 83.7% (inactive) |
| COc1ccc(C(=O)/C=C/c2cccc(Br)c2)cc1S(N)(=O)=O | -91.8% (active) |
| Cc1sc(C(NC(=O)OCCn2c([N+](=O)[O-])cnc2C)C(F)(F)Cl)nc1-c1ccc(OC(F)(F)F)cc1 (stereo not drawn) | -91.7% (active) |
| COc1ccc(NC(=O)Cn2c3c(sc2=O)[C@H]2[C@@H](O)[C@@H](O)[C@H](O)[C@@H]2CS3)cc1 | 112% (inactive) |
